Here are results for 22 molecules from PubChem BioAssay (NCATS).

Inconclusive results are not listed. Values without a mark were called inactive. Active and inactive are the calls of the source. Calls come from the whole dose curve; as a rule, active = well fitted curve in the direction sought with a large enough effect; inconclusive = small, poorly fitted or top-dose-only effect, or another doubt; inactive = no such curve, though single readings can be large; an effect the other way counts as inactive or inconclusive.

Experiment [1] concerns the target Rap guanine nucleotide exchange factor 3 (Homo sapiens) (UniProt O95398). Nature of the experiment: Confirmatory qHTS for antagonist of cAMP-regulated guanine nucleotide exchange factor 3 (EPAC1) (AID 1645880). Note: nearly all actives have a fitted effect of over 55% in size. Note: potency is the fitted concentration of half-maximal effect. In a few lines: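 Nucleotide exchange uses 100 nM EPAC1, 250 nM RAP1B-BODIPY-GDP and 50 uM GDP, with compounds in a concentration-titration series. After 5 min at room temperature, fluorescence (480 nm ex/540 nm em) is read every 5 min for 30 min. Data are normalized to control ATA and DMSO.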

Experiment [2] has the same target. Nature of the experiment: Confirmatory qHTS for agonist of cAMP-regulated guanine nucleotide exchange factor 3 (EPAC1) (AID 1645881).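 For activation: EPAC1 catalysed release of BODIPY-GDP from Rap1B seen as fluorescence loss; 100% = effect of cAMP agonist control.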 Note: nearly all actives have a fitted effect of over 75% in size. Note: potency is the fitted concentration of half-maximal effect.
Experiment [3] has as its target Rap guanine nucleotide exchange factor 4 (Homo sapiens) (UniProt Q8WZA2). Nature of the experiment: Confirmatory qHTS for agonist of cAMP-regulated guanine nucleotide exchange factor 4 (EPAC2) (AID 1645884). For activation: % is set by controls: 0 for no effect and ±100 for the full control effect.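 Note: nucleotide exchange releases bodipy-GDP from Rap1 and this lowers its fluorescence; nearly all actives have a fitted effect of over 65% in size.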 Note: potency is the fitted concentration of half-maximal effect.
The target is the same in experiment [4]. Nature of the experiment: Confirmatory qHTS for antagonist of cAMP-regulated guanine nucleotide exchange factor 4 (EPAC2) (AID 1645885; note: nearly all actives have a fitted effect of over 25% in size; note: potency is the fitted concentration of half-maximal effect; for activity change, negative = inhibition: % is set by controls: 0 for no effect and ±100 for the full control effect). (In qHTS, concentration-response curves come from the screen itself.)
The target in experiment [5] is Rap guanine nucleotide exchange factor 3 (Homo sapiens) (UniProt O95398). Nature of the experiment: Counterscreen qHTS for antagonist of cAMP-regulated guanine nucleotide exchange factor 3 (EPAC1) (AID 1645888). Note: % of control where 0% means no effect. In a few lines: (§1)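 Measured: fluorescence of BODIPY-GDP bound to Rap1B, which falls as exchange proceeds. Conditions include 50 uM competing GDP, 5 and 30 min reads, and a later cAMP challenge for antagonist detection.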
Rap guanine nucleotide exchange factor 3 (Homo sapiens), sequence (O95398 whole entry, looked up): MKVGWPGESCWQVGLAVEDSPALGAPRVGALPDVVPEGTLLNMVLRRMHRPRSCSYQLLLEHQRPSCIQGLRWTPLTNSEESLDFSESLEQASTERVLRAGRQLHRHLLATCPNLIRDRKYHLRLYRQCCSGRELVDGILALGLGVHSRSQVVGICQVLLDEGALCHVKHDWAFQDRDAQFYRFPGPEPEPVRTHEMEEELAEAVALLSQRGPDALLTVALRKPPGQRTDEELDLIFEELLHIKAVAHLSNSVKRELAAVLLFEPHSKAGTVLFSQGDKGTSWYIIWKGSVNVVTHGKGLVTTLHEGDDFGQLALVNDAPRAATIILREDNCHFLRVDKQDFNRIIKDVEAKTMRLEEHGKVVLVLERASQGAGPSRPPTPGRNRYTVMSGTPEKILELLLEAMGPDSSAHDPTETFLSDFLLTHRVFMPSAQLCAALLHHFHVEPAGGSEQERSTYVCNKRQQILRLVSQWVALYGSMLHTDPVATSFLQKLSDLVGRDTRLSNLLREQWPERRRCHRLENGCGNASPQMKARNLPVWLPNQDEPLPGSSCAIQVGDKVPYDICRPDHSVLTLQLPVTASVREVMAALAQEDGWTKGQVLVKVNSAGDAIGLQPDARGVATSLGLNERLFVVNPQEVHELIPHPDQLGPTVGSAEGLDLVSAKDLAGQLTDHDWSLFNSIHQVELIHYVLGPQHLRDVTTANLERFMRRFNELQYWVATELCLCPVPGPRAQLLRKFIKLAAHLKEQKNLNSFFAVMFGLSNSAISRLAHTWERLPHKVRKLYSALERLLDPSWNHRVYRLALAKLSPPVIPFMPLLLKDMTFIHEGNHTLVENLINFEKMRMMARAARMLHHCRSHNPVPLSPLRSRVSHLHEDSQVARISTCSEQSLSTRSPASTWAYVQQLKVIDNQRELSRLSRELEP
On the technique in general: A counterscreen serves to expose hits that act by an unwanted route or on another target.

For experiment [6] the target is unchanged. Nature of the experiment: Counterscreen qHTS for agonist of cAMP-regulated guanine nucleotide exchange factor 3 (EPAC1) (AID 1645889). For activation: % of control where 0% means no effect. Note: nearly all actives have a fitted effect of over 40% in size. Note: potency is the fitted concentration of half-maximal effect. In a few lines: as §1

Rap guanine nucleotide exchange factor 4 (Homo sapiens), sequence (Q8WZA2 whole entry, looked up): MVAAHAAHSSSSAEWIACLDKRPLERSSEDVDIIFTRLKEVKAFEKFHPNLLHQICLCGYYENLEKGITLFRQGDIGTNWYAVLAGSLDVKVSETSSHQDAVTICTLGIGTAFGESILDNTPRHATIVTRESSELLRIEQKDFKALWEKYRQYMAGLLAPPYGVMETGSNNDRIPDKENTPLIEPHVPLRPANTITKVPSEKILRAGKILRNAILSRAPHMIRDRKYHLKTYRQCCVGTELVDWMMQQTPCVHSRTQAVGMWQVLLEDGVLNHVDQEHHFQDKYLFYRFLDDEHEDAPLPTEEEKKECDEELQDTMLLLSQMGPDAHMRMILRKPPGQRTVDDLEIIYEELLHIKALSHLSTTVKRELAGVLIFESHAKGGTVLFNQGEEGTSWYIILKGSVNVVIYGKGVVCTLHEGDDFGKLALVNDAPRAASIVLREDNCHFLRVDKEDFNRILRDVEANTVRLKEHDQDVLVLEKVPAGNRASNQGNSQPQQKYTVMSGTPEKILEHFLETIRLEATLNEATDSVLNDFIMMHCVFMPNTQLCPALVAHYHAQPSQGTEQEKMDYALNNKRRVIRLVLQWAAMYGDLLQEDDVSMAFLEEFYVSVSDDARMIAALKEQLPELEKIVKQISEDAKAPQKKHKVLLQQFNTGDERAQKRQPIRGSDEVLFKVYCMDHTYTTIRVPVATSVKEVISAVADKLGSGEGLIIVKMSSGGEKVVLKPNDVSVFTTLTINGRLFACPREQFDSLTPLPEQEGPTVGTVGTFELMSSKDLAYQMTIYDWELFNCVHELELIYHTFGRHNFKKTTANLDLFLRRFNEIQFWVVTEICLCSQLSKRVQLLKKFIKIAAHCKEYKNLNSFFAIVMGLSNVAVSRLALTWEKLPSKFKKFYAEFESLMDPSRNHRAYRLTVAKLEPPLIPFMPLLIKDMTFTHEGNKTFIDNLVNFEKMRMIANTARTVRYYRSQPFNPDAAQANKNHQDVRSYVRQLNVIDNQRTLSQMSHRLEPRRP

On to `COc1cccc(-c2ccc(C#N)c(OC(=O)c3ccc(Cl)cc3)n2)c1`, for which the Potency result in experiment [1], in experiment [2] and in experiment [4] was “inactive” each time. The activation is 0.578% [at 17.1 µM, percent relative to cAMP agonist control] in experiment [3] and 3.51% [at 30.8 µM] in experiment [6]. Moreover, the activity change, negative = inhibition in experiment [5] was -4.63% [at 30.8 µM].
As for `COc1ccc(C2=CC(=O)C[C@H](COCc3ccccc3)N(C(=O)OC(C)(C)C)O2)cc1`, the Potency result in experiment [1], in experiment [2], in experiment [3], in experiment [4], in experiment [5] and in experiment [6] was “inactive” throughout.
For the molecule `O=C(O)CCN1C(=O)/C(=C\c2cccc(Oc3ccccc3)c2)SC1=S`, the Potency in experiment [1] is 26.9 µM (active); in experiment [4] it was 21.3 µM (active). The Potency result in experiment [2], in experiment [3], in experiment [5] and in experiment [6] was “inactive” in each case.
Turning to `O=C(Nc1cccc(Cl)c1)OC1CCCCc2cccnc21` (configuration not stated), the Potency entry in experiment [1], in experiment [2] and in experiment [4] was “inactive” in each case. Moreover, the activation in experiment [3] is 5.07% [at 17.1 µM, percent relative to cAMP agonist control]; in experiment [6] it was 25.6% [at 30.8 µM]. Besides, the activity change, negative = inhibition in experiment [5] is -21.2% [at 30.8 µM].
`Cc1ccc(Sc2ccc(S(=O)(=O)Nc3ccc(C(=O)O)cc3)cc2)cc1C`: the Potency in experiment [1] is 67.5 µM (active). The Potency result in experiment [2], in experiment [3], in experiment [4], in experiment [5] and in experiment [6] was “inactive” each time.
As to `COc1cc(Cl)c(C)cc1NC(=O)c1ccc(CN2C(=O)CCn3nc(C)cc32)cc1`, the Potency result in experiment [1], in experiment [2], in experiment [3], in experiment [4], in experiment [5] and in experiment [6] was “inactive” throughout.
Regarding `CCN(CC)c1ccc2oc(=O)c(C)nc2c1`, the Potency entry in experiment [1] and in experiment [5] was “inactive” in each case. Further, the Potency in experiment [2] was 100 µM (active); in experiment [3], 100 µM (active); in experiment [4] it was 75.7 µM (active); in experiment [6], 39.8 µM (active).
As for `CCOc1ccccc1NC(=O)COC(=O)c1ccc(S(=O)(=O)N2CCCC2)cc1`, the Potency entry in experiment [1], in experiment [2], in experiment [3], in experiment [4], in experiment [5] and in experiment [6] was “inactive” each time.
Regarding `CCN1C/C(=C/c2ccc(N3CCOCC3)cc2)C(=O)/C(=C/c2ccc(N3CCOCC3)cc2)C1`, the Potency result in experiment [1] and in experiment [5] was “inactive” throughout. The Potency was 100 µM (active) in experiment [2], 100 µM (active) in experiment [3], 67.5 µM (active) in experiment [4] and 39.8 µM (active) in experiment [6].
With `CCOC(=O)N1CCN(C(=O)c2cc(S(=O)(=O)N3CCc4ccccc43)ccc2OC)CC1`, the Potency result in experiment [1], in experiment [2], in experiment [3], in experiment [4], in experiment [5] and in experiment [6] was “inactive” throughout.
As for `Cc1ccc(S(=O)(=O)N2CCCCC2)cc1C(=O)NCCC1=CCCCC1`, the Potency entry in experiment [1], in experiment [2], in experiment [3], in experiment [4], in experiment [5] and in experiment [6] was “inactive” throughout.
With `COc1ccc(N2CCN(C(=O)c3noc4c3CCCCC4)CC2)cc1`, the Potency entry in experiment [1], in experiment [2], in experiment [3], in experiment [4], in experiment [5] and in experiment [6] was “inactive” each time.
Regarding `COc1ccc(CNc2cccnc2)c(OC)c1OC`, the Potency entry in experiment [1], in experiment [2] and in experiment [4] was “inactive” each time. The activation in experiment [3] was -6.76% [at 17.1 µM, percent relative to cAMP agonist control]; in experiment [6], 15.5% [at 30.8 µM]. Further, the activity change, negative = inhibition in experiment [5] was -16% [at 30.8 µM].
On to `COc1ccc2c(c1)C1=NN(/C(C)=C/C(C)=O)C(c3cccc(F)c3)C1CC2` (configuration not stated), for which the Potency entry in experiment [1], in experiment [2] and in experiment [4] was “inactive” in each case. The activation in experiment [3] is 0.819% [at 17.1 µM, percent relative to cAMP agonist control]; in experiment [6], 8.14% [at 30.8 µM]. In addition, the activity change, negative = inhibition in experiment [5] is -17.2% [at 30.8 µM].
As for `CSCCC(NS(=O)(=O)c1ccc2c(c1)oc(=O)n2C)C(=O)NC1CCCc2ccccc21` (configuration not stated), the Potency result in experiment [1], in experiment [2], in experiment [3], in experiment [4], in experiment [5] and in experiment [6] was “inactive” throughout.
For `CCOc1ccc(/C=C/C(=O)c2cc(Br)ccc(=O)c2O)cc1`, the Potency in experiment [1] was 33.8 µM (active). Also, the Potency result in experiment [2], in experiment [3], in experiment [4], in experiment [5] and in experiment [6] was “inactive” in each case.
On to `CN1C(=O)C2(C(C#N)=C(N)N(c3cc(Cl)cc(Cl)c3)C3=C2C(=O)CC(C)(C)C3)c2ccccc21` (configuration not stated), for which the Potency result in experiment [1], in experiment [2], in experiment [3], in experiment [4], in experiment [5] and in experiment [6] was “inactive” in each case.
As for `COc1ccc(N2CCN(C(=O)COC(=O)COc3cc(C)cc(C)c3)CC2)cc1`, the Potency result in experiment [1], in experiment [2] and in experiment [4] was “inactive” throughout. For the same molecule, the activation in experiment [3] was 0.676% [at 17.1 µM, percent relative to cAMP agonist control]; in experiment [6], -0.0753% [at 30.8 µM]. In addition, the activity change, negative = inhibition in experiment [5] was -19.2% [at 30.8 µM].
`Cc1nn(CC(=O)N(C)C2CCS(=O)(=O)C2)c(C)c1[N+](=O)[O-]` (configuration not stated): the Potency result in experiment [1], in experiment [2] and in experiment [4] was “inactive” each time. For the same molecule, the activation in experiment [3] was 2.8% [at 17.1 µM, percent relative to cAMP agonist control]; in experiment [6], 30.9% [at 30.8 µM]. The activity change, negative = inhibition in experiment [5] was -13.2% [at 30.8 µM].
For the molecule `CC(C)CS(=O)(=O)C1=NN2C(=N)/C(=C\c3ccc(OC(=O)c4ccco4)cc3)C(=O)N=C2S1`, in experiment [1], the Potency is 37.9 µM (active). For the same molecule, the Potency entry in experiment [2], in experiment [3], in experiment [4], in experiment [5] and in experiment [6] was “inactive” throughout.
On to `CCOC(=O)C1CCCN(C(=O)C(C)(C)Oc2ccc(Cl)cc2)C1` (configuration not stated), for which the Potency result in experiment [1], in experiment [2], in experiment [3], in experiment [4], in experiment [5] and in experiment [6] was “inactive” in each case.
On to `COc1ccc(C2CC(=O)n3c(nc4ccccc43)S2)cc1OC` (configuration not stated), for which the Potency entry in experiment [1], in experiment [2] and in experiment [4] was “inactive” in each case. Moreover, the activation in experiment [3] is 2.96% [at 17.1 µM, percent relative to cAMP agonist control]; in experiment [6], 6.35% [at 30.8 µM]. The activity change, negative = inhibition in experiment [5] is 10.2% [at 30.8 µM].
